Measurements published in the supplement of paper PMC8728848.
This is one part of a sample in which the strongest signals are shown more often than they occur.

Legend:
Assay in all cases: glycan array binding signal (z-score within array); higher = stronger binding
Conditions in all cases: glycan notation: IUPAC condensed, linker removed
[1] = biological target: Fuc(a1-2)Gal(b1-3)GlcNAc6S
Outline: (§1)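 From the Consortium for Functional Glycomics database, 3228 arrays were curated, keeping only those whose protein sequence was available. Binding is given as a within-array Z-score averaged across arrays sharing a protein sequence and across linkers. Negative Z-scores can be read as non-binding.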

[2] = biological target: Fuc(a1-2)Gal(b1-3)[Fuc(a1-4)]GlcNAc(b1-3)[Fuc(a1-3)[Gal(b1-4)]GlcNAc(b1-6)]Gal(b1-4)Glc
Outline: as §1

[3] = biological target: Fuc(a1-2)Gal(b1-4)GlcNAc(b1-6)GalNAc
Outline: as §1

[4] = biological target: Fuc(a1-2)Gal(b1-4)[Fuc(a1-3)]GlcNAc
Outline: as §1

[5] = biological target: Fuc(a1-2)[Gal(a1-3)]Gal(b1-3)GlcNAc
Outline: as §1

[6] = biological target: Fuc(a1-2)[Gal(a1-3)]Gal(b1-3)GlcNAc(b1-3)GalNAc
Outline: as §1

[7] = biological target: Fuc(a1-2)[Gal(a1-3)]Gal(b1-4)GlcNAc
Outline: as §1

[8] = biological target: Fuc(a1-2)[GalNAc(a1-3)]Gal(b1-4)GlcNAc(b1-2)Man
Outline: as §1

[9] = biological target: Fuc(a1-2)[GalNAc(a1-3)]Gal(b1-4)GlcNAc(b1-3)GalNAc
Outline: as §1

[10] = biological target: Fuc(a1-2)[GalNAc(a1-3)]Gal(b1-4)GlcNAc(b1-6)GalNAc
Outline: as §1

[11] = biological target: Fuc(a1-2)[GalNAc(b1-3)]Gal
Outline: as §1

[12] = biological target: Fuc(a1-3)[Gal(b1-4)]GlcNAc(b1-2)Man
Outline: as §1

Gal(a1-3)Gal(b1-3)GlcNAc = biological target: Gal(a1-3)Gal(b1-3)GlcNAc
Outline: as §1

[13] = biological target: Gal(a1-3)Gal(b1-3)GlcNAc(b1-2)Man(a1-3)[Gal(a1-3)Gal(b1-3)GlcNAc(b1-2)Man(a1-6)]Man(b1-4)GlcNAc(b1-4)GlcNAc
Outline: as §1

[14] = biological target: Gal(a1-3)Gal(b1-4)GlcNAc(b1-6)GalNAc
Outline: as §1

[15] = biological target: Gal(b1-3)GlcNAc(a1-6)Gal(b1-4)GlcNAc
Outline: as §1

[16] = biological target: Gal(b1-3)GlcNAc(b1-3)Gal(b1-4)Glc
Outline: as §1

[17] = biological target: Gal(b1-3)GlcNAc(b1-6)GalNAc
Outline: as §1

[18] = biological target: Gal(b1-3)[Fuc(a1-4)]GlcNAc(b1-3)Gal(b1-3)[Fuc(a1-4)]GlcNAc
Outline: as §1

[19] = biological target: Gal(b1-3)[Neu5Ac(a2-6)]GlcNAc(b1-4)Gal(b1-4)Glc
Outline: as §1

[20] = biological target: Gal(b1-4)GalNAc(b1-3)[Fuc(a1-2)]Gal(b1-4)GlcNAc
Outline: as §1

[21] = biological target: Gal(b1-4)GlcNAc(b1-2)[Gal(b1-4)GlcNAc(b1-6)]Man(a1-6)[GlcNAc(b1-4)][Gal(b1-4)GlcNAc(b1-2)[Gal(b1-4)GlcNAc(b1-4)]Man(a1-3)]Man(b1-4)GlcNAc(b1-4)[Fuc(a1-6)]GlcNAc
Outline: as §1

[22] = biological target: Gal(b1-4)GlcNAc(b1-3)Gal(b1-4)GlcNAc(b1-2)Man(a1-3)[Gal(b1-4)GlcNAc(b1-3)Gal(b1-4)GlcNAc(b1-2)Man(a1-6)]Man(b1-4)GlcNAc(b1-4)GlcNAc
Outline: as §1

Gal3S(b1-4)Glc = biological target: Gal3S(b1-4)Glc
Outline: as §1

[23] = biological target: Gal3S(b1-4)[Fuc(a1-3)]GlcNAc6S
Outline: as §1

Gal6S(b1-4)GlcNAc6S = biological target: Gal6S(b1-4)GlcNAc6S
Outline: as §1

GalNAc(a1-3)Gal = biological target: GalNAc(a1-3)Gal
Outline: as §1

GalNAc(b1-3)Gal = biological target: GalNAc(b1-3)Gal
Outline: as §1

[24] = biological target: GalNAc(b1-3)Gal(a1-4)Gal(b1-4)GlcNAc
Outline: as §1

[25] = biological target: GalNAc(b1-3)Gal(a1-4)Gal(b1-4)GlcNAc(b1-3)Gal(b1-4)Glc
Outline: as §1

[26] = biological target: GalNAc(b1-3)Gal(a1-6)Gal(b1-4)Glc
Outline: as §1

GalNAc3S(b1-4)GlcNAc = biological target: GalNAc3S(b1-4)GlcNAc
Outline: as §1

[27] = biological target: GlcNAc(a1-4)Gal(b1-3)GlcNAc
Outline: as §1

[28] = biological target: GlcNAc(a1-4)Gal(b1-4)GlcNAc(b1-3)Gal(b1-4)GlcNAc
Outline: as §1

[29] = biological target: GlcNAc(b1-2)Man(a1-3)[GlcNAc(b1-2)Man(a1-6)]Man(b1-4)GlcNAc(b1-4)GlcNAc
Outline: as §1

GlcNAc(b1-3)Gal = biological target: GlcNAc(b1-3)Gal
Outline: as §1

GlcNAc(b1-6)GalNAc = biological target: GlcNAc(b1-6)GalNAc
Outline: as §1

[30] = biological target: Man(a1-2)Man(a1-3)[Man(a1-2)Man(a1-6)]Man(a1-6)[Man(a1-2)Man(a1-2)Man(a1-3)]Man
Outline: as §1

[31] = biological target: Man(a1-3)[Man(a1-6)]Man(a1-6)[Man(a1-3)]Man(b1-4)GlcNAc(b1-4)GlcNAc
Outline: as §1

[32] = biological target: Neu5Ac(a2-3)Gal(b1-3)GalNAc(b1-3)Gal(a1-4)Gal(b1-4)Glc
Outline: as §1

[33] = biological target: Neu5Ac(a2-3)Gal(b1-3)[Fuc(a1-4)]GlcNAc(b1-3)Gal(b1-3)[Fuc(a1-4)]GlcNAc
Outline: as §1

Neu5Ac(a2-3)Gal(b1-4)Glc = biological target: Neu5Ac(a2-3)Gal(b1-4)Glc
Outline: as §1

[34] = biological target: Neu5Ac(a2-3)Gal(b1-4)GlcNAc(b1-2)Man(a1-3)[Neu5Ac(a2-3)Gal(b1-4)GlcNAc(b1-2)Man(a1-6)]Man(b1-4)GlcNAc(b1-4)[Fuc(a1-6)]GlcNAc
Outline: as §1

[35] = biological target: Neu5Ac(a2-3)Gal(b1-4)GlcNAc(b1-3)Gal
Outline: as §1

[36] = biological target: Neu5Ac(a2-3)Gal(b1-4)GlcNAc(b1-3)Gal(b1-4)GlcNAc
Outline: as §1

[37] = biological target: Neu5Ac(a2-3)Gal(b1-4)[Fuc(a1-3)]GlcNAc(b1-6)[Neu5Ac(a2-3)Gal(b1-3)]GalNAc
Outline: as §1

[38] = biological target: Neu5Ac(a2-6)Gal(b1-4)GlcNAc(b1-2)[Neu5Ac(a2-6)Gal(b1-4)GlcNAc(b1-4)]Man(a1-3)[GlcNAc(b1-4)][Neu5Ac(a2-6)Gal(b1-4)GlcNAc(b1-4)Man(a1-6)]Man(b1-4)GlcNAc(b1-4)GlcNAc
Outline: as §1

[39] = biological target: Neu5Ac(a2-8)Neu5Ac(a2-8)Neu5Ac(a2-3)[GalNAc(b1-4)]Gal(b1-4)Glc
Outline: as §1

Neu5Ac(b2-6)GalNAc = biological target: Neu5Ac(b2-6)GalNAc
Outline: as §1

B1: Cohesin-mDCIR (Macaca mulatta) (protein)
chain: GLDDLDAVRIKVDTVNAKPGDTVRIPVRFSGIPSKGIANCDFVYSYDPNVLEIIEIEPGDIIVDPNPDKSFDTAVYPDRKIIVFLFAEDSGTGAYAITKDGVFATIVAKVKEGAPNGLSVIKFVEVGGFANNDLVEQKTQFFDGGVNVGDTTEPATPTTPVTTPTTTDDLDAASFQKYSQLLEKMTTKDLVHTTLECVKKNMTTEETAWSCCPKNWKPFSSNCYFISTESASWQKSEKDCARMEAHLLVINTREEQDFIFQNLQEESAYFVGLSDPEGQRHWQWVDRTPYNESSTFWHPHEPSDPDERCVVLNFRKTPKRWGWNDVHCIVHQRSVCEMMKIHLHHHHHH
**Q.** For B1, which “glycan array binding signal (z-score)” value [1] is on record?
**A.** -0.407

**Q.** What about the “glycan array binding signal (z-score)” value [2] of the same binder?
**A.** -0.151

**Q.** And the “glycan array binding signal (z-score)” value [3]?
**A.** 0.7

**Q.** And the “glycan array binding signal (z-score)” value [4]?
**A.** 0.229

**Q.** And the “glycan array binding signal (z-score)” value [5]?
**A.** 3.96

**Q.** What about the “glycan array binding signal (z-score)” value [6] of the same binder?
**A.** -0.241

**Q.** And the “glycan array binding signal (z-score)” value [7]?
**A.** -0.349

**Q.** And the “glycan array binding signal (z-score)” value [8]?
**A.** -0.101

**Q.** What about the “glycan array binding signal (z-score)” value [9] of the same binder?
**A.** -0.338

**Q.** What about the “glycan array binding signal (z-score)” value [10] of the same binder?
**A.** 5.37

**Q.** What about the “glycan array binding signal (z-score)” value [11] of the same binder?
**A.** 3.27

**Q.** And the “glycan array binding signal (z-score)” value [12]?
**A.** -0.274

**Q.** What about the “glycan array binding signal (z-score)” value (Gal(a1-3)Gal(b1-3)GlcNAc) of the same binder?
**A.** 8.73

**Q.** What about the “glycan array binding signal (z-score)” value [13] of the same binder?
**A.** -0.246

**Q.** What about the “glycan array binding signal (z-score)” value [14] of the same binder?
**A.** 6.42

**Q.** And the “glycan array binding signal (z-score)” value [15]?
**A.** -0.186

**Q.** What about the “glycan array binding signal (z-score)” value [16] of the same binder?
**A.** -0.363

**Q.** And the “glycan array binding signal (z-score)” value [17]?
**A.** 3.16

**Q.** What about the “glycan array binding signal (z-score)” value [18] of the same binder?
**A.** 4.89

**Q.** And the “glycan array binding signal (z-score)” value [19]?
**A.** -0.388

**Q.** And the “glycan array binding signal (z-score)” value [20]?
**A.** -0.103

**Q.** What about the “glycan array binding signal (z-score)” value [21] of the same binder?
**A.** -0.425

**Q.** And the “glycan array binding signal (z-score)” value [22]?
**A.** 4.39

**Q.** What about the “glycan array binding signal (z-score)” value (Gal3S(b1-4)Glc) of the same binder?
**A.** 5.11

**Q.** What about the “glycan array binding signal (z-score)” value [23] of the same binder?
**A.** 1.55

**Q.** And the “glycan array binding signal (z-score)” value (Gal6S(b1-4)GlcNAc6S)?
**A.** 0.096

**Q.** What about the “glycan array binding signal (z-score)” value (GalNAc(a1-3)Gal) of the same binder?
**A.** 0.417

**Q.** What about the “glycan array binding signal (z-score)” value (GalNAc(b1-3)Gal) of the same binder?
**A.** 2.45

**Q.** And the “glycan array binding signal (z-score)” value [24]?
**A.** 1.26

**Q.** What about the “glycan array binding signal (z-score)” value [25] of the same binder?
**A.** 0.862

**Q.** What about the “glycan array binding signal (z-score)” value [26] of the same binder?
**A.** 2.77

**Q.** What about the “glycan array binding signal (z-score)” value (GalNAc3S(b1-4)GlcNAc) of the same binder?
**A.** -0.436

**Q.** And the “glycan array binding signal (z-score)” value [27]?
**A.** -0.401

**Q.** And the “glycan array binding signal (z-score)” value [28]?
**A.** -0.366

**Q.** And the “glycan array binding signal (z-score)” value [29]?
**A.** -0.313

**Q.** And the “glycan array binding signal (z-score)” value (GlcNAc(b1-3)Gal)?
**A.** -0.352

**Q.** What about the “glycan array binding signal (z-score)” value (GlcNAc(b1-6)GalNAc) of the same binder?
**A.** 1.02

**Q.** What about the “glycan array binding signal (z-score)” value [30] of the same binder?
**A.** -0.438

**Q.** What about the “glycan array binding signal (z-score)” value [31] of the same binder?
**A.** -0.439

**Q.** And the “glycan array binding signal (z-score)” value [32]?
**A.** -0.388

**Q.** What about the “glycan array binding signal (z-score)” value [33] of the same binder?
**A.** -0.418

**Q.** What about the “glycan array binding signal (z-score)” value (Neu5Ac(a2-3)Gal(b1-4)Glc) of the same binder?
**A.** -0.444

**Q.** What about the “glycan array binding signal (z-score)” value [34] of the same binder?
**A.** -0.364

**Q.** And the “glycan array binding signal (z-score)” value [35]?
**A.** -0.377

**Q.** And the “glycan array binding signal (z-score)” value [36]?
**A.** -0.175

**Q.** And the “glycan array binding signal (z-score)” value [37]?
**A.** -0.363

**Q.** And the “glycan array binding signal (z-score)” value [38]?
**A.** -0.257

**Q.** And the “glycan array binding signal (z-score)” value [39]?
**A.** 0.263

**Q.** What about the “glycan array binding signal (z-score)” value (Neu5Ac(b2-6)GalNAc) of the same binder?
**A.** -0.406
